Data from PubChem BioAssay (NCI).
Compounds without any hit were thinned out: in the full panel of roughly 79,000, 15% have a hit. Unmarked numbers belong to inactive results. The source made the active and inactive calls. Cut-off read from the data, not from the text of the source: active = growth inhibition above about 70%; inactive = the rest.

How the values were obtained:
[1] = NCI Yeast Anticancer Drug Screen. Data for the rad50 strain (AID 155);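 note: 0% = growth of vehicle-only cultures of the same strain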; conditions: S. cerevisiae rad50 strain growth inhibition, stronger effect = higher value
How it was run: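 Genetically altered yeast (DNA repair pathway); compound treatment; growth inhibition vs vehicle ctrl.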

[2] = NCI Yeast Anticancer Drug Screen. Data for the mec2-1 strain (AID 157); conditions: S. cerevisiae mec2-1 strain, stronger effect = higher value
How it was run: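 Using mec2-1 yeast: add compound, measure growth, express inhibition versus vehicle-treated cultures.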

[3] = NCI Yeast Anticancer Drug Screen. Data for the sgs1 mgt1 strain (AID 161);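 note: 0% = growth of cultures given vehicle only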; conditions: S. cerevisiae sgs1 mgt1 strain, stronger effect = higher value
How it was run: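 This yeast growth screen uses a strain with defined DNA-repair lesions; compound-treated growth is compared with vehicle-treated growth.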

[4] = NCI Yeast Anticancer Drug Screen. Data for the cln2 rad14 strain (AID 165);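 note: 0% = growth equal to vehicle treated cultures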; conditions: S. cerevisiae cln2 rad14 strain, stronger effect = higher value
How it was run: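 Yeast strain cln2 rad14, bearing defects in cell cycle control and DNA repair, serves as the test system; values reflect growth inhibition compared with vehicle.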

[5] = NCI Yeast Anticancer Drug Screen. Data for the bub3 strain (AID 167); conditions: S. cerevisiae bub3 mutant strain, stronger effect = higher value
How it was run: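 Yeast carrying a defined mutation is treated with each compound, and growth is compared with that of vehicle-exposed cells to give inhibition.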

[6] = NCI Yeast Anticancer Drug Screen. Data for the mlh1 rad18 strain (AID 175); conditions: S. cerevisiae mlh1 rad18 strain growth inhibition, stronger effect = higher value
How it was run: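 Steps: expose repair-defective yeast to compound; measure growth; express inhibition against vehicle-treated controls.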

[7] = at 5.0 µM (retest, dose inferred, filed as 0.5)
[8] = at 50.0 µM (retest, dose inferred, filed as 5.0)

Row | SMILES | growth inhibition [1, 7] [%] | growth inhibition [1, 8] | growth inhibition ([1]; at 50.0 µM) | growth inhibition [2, 7] [%] | growth inhibition [2, 8] | growth inhibition ([2]; at 50.0 µM) | growth inhibition [3, 7] [%] | growth inhibition [3, 8] | growth inhibition ([3]; at 50.0 µM) | growth inhibition [4, 7] [%] | growth inhibition [4, 8] | growth inhibition ([4]; at 50.0 µM) | growth inhibition [5, 7] [%] | growth inhibition [5, 8] | growth inhibition ([5]; at 50.0 µM) | growth inhibition [6, 7] [%] | growth inhibition [6, 8] | growth inhibition ([6]; at 50.0 µM)
1 | O=[N+]([O-])c1ccc(-[n+]2ccc3ccccc3c2)c([N+](=O)[O-])c1 | 14 | 78% (active) | 72.4% (active) | 8 | 80% (active) | 52.3% | 11 | 79% (active) | 82.4% (active) | 10 | 61% | 37.4% | 6 | 59% | 78% (active) | 40 | 90% (active) | 81.6% (active)
2 | Nc1nc2c(ccc3ccccc32)s1 | -3 | 36% | 66% | -17 | 37% | 50.6% | 6 | 54% | 67.5% | 14 | 33% | 61.2% | -22 | 52% | 56.9% | 1 | 72% (active) | 57.6%
3 | COC(CCC[N+](C)(C)C)CC[N+](C)(C)C (configuration not stated) | 11 | 81% (active) | 95.9% (active) | -9 | 83% (active) | 97.6% (active) | -7 | 78% (active) | 97.8% (active) | 1 | 70% (active) | 95.9% (active) | -9 | 70% (active) | 97.1% (active) | 8 | 81% (active) | 96.5% (active)
4 | CN(C)CC1Cc2ccsc2C1=O (configuration not stated) | 0 | 85% (active) | 99% (active) | 5 | 75% (active) | 99.5% (active) | 3 | 54% | 99.4% (active) | 1 | 76% (active) | 99.5% (active) | 0 | 88% (active) | 99.3% (active) | 0 | 93% (active) | 99.2% (active)
5 | Cc1[nH]nc(-c2ccon2)c1N=O | 12 | 61% | 68.7% | -28 | 66% | 28.8% | 16 | 80% (active) | -1.75% | 22 | 48% | 4.65% | 56 | 90% (active) | 78.7% (active) | 64 | 93% (active) | 58.4%
6 | CCCCCCCC/C=C1\CCC(CN(C)C)C1=O (configuration not stated) | -2 | 97% (active) | 89.6% (active) | -35 | 99% (active) | 93.2% (active) | -13 | 97% (active) | 90.7% (active) | 8 | 95% (active) | 89.5% (active) | -23 | 98% (active) | 89.6% (active) | -19 | 97% (active) | 89.1% (active)
7 | CCCCNC(C)(C)COC(=O)/C=C/c1ccc(OCCCC)cc1 | 6 | 79% (active) | 89.2% (active) | -2 | 47% | 56.2% | 3 | 86% (active) | 75.8% (active) | 3 | 79% (active) | 80% (active) | 4 | 75% (active) | 86.6% (active) | 0 | 81% (active) | 89.2% (active)
8 | C1=C(c2ccccc2)C(c2ccc(OCCN3CCCCC3)cc2)Oc2ccccc21 (configuration not stated) | 39 | 99% (active) | 99.3% (active) | 9 | 99% (active) | 99.5% (active) | 24 | 99% (active) | 97.5% (active) | 25 | 99% (active) | 98.1% (active) | 35 | 99% (active) | 98.8% (active) | 16 | 99% (active) | 99.5% (active)
9 | CC(=O)N(c1ccccc1)c1nc2ccccc2s1 | -8 | 1% | -41.2% | -4 | -4% | -22.9% | -6 | -4% | -22.6% | -2 | -6% | -42.6% | 30 | 59% | 75.7% (active) | -25 | -51% | -30.3%
